TGFb SMAD3 inh – TGF-b pathway inhibition; Potency, µM (doses to about 46.1 µM), hits mostly inhibitors; HepG2 CAGA-GFP TGF-b/SMAD3 reporter, GFP fluorescence, 18 h; TGF-beta stimulated, 500 pg/mL final; AID 588855; 410,000 tested, 1.2% active; also: nearly all actives have a fitted effect of over 65% in size
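Inhibition of TGF-beta-driven CAGA-GFP reporter expression in HEPG2 cells is measured by cellular GFP fluorescence after 18 h stimulation with 500 pg/mL recombinant TGF-beta in 1% FBS medium at 37 degrees C.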
KB-V1 MDR tox – KB-V1 MDR subline cytotoxicity | KB-V1 MDR cells viability, CellTiter-Glo, 72 h | Potency, µM (top dose mostly 46.1 µM), hits mostly cytotoxic | 400,000 tested, 3.4% active; also: nearly all actives have a fitted effect of over 60% in size
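Readout: CellTiter-Glo luminescence, 10 min after addition. Cells: KB-V1 MDR subline, 72 h at 37 degrees C with compound. Analysis: corrected, normalized data fitted to concentration-effect curves.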
HepG2 viability – counter-screen for TGF-b inhibitors: cytotoxicity in HepG2 cells. HepG2 CAGA-GFP viability, ATP luminescence, 18 h. Potency, µM (doses to about 46.1 µM), hits mostly cytotoxic. 410,000 tested, 0.76% active. AID 588856
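HepG2 CAGA-GFP cells (1000/well, DMEM with 1% FBS) received compound, then TGF-beta at 500 pg/mL final, and were incubated 18 hours at 37 degrees C. Viability was read by CellTiter-Glo luminescence. Media-only wells were set as complete cell-killing and DMSO as no toxicity.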
KB-3-1 cytotox – KB-3-1 parental cell cytotoxicity; 400,000 tested, 1.4% active; KB-3-1 viability, CellTiter-Glo ATP luminescence, 72 h; AID 1347075; Potency, µM (titrated, usually from 46.1 µM), hits mostly cytotoxic; also: nearly all actives have a fitted effect of over 60% in size
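Screening of KB-3-1 cells (DMEM, 10% FBS, phenol-red free) ran from lowest to highest compound concentration; after 72 h at 37 °C viability was read luminescently and curves fitted.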
HT1080 IDH1KD tx – kills HT-1080 cells with IDH1 knockdown; HT-1080 IDH1 knockdown viability, ATP luminescence, 48 h; Potency, µM (highest dose often 46.1 µM), hits mostly cytotoxic; 360,000 tested, 2% active
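Cytotoxicity counter-line: IDH1KD HT-1080, 48 h, CellTiter-Glo. Curves classed by r2, magnitude and activity.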
HT1080-NT tox – kills 2HG-producing HT-1080-NT fibrosarcoma cells; HT-1080-NT fibrosarcoma viability, CellTiter-Glo ATP luminescence, 48 h; Potency, µM (doses to about 46.1 µM), actives largely listed as cytotoxic; 360,000 tested, 1.6% active;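 also: NT is the 2HG producing partner of a matched IDH1 knockdown line; nearly all actives have a fitted effect of over 55% in size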
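Fibrosarcoma NT cells, 750 per well in 5% FBS RPMI, were exposed to compound for 48 hours. Viability: CellTiter-Glo luminescence.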
Numbers stand for hits; . = inactive; ? = inconclusive; / = no result shown; [ ] = dose if it differs, or a comment. Only some compounds are listed: those with a hit (about 6.6% of all), similar ones and a draw of the others. Calls follow the shape of the dose curve; as a rule, active = well fitted curve in the direction sought with a large enough effect; inconclusive = small, poorly fitted or top-dose-only effect, or another doubt; inactive = no such curve, though single readings can be large; an effect the other way counts as inactive or inconclusive.

SMILES	TGFb SMAD3 inh	KB-V1 MDR tox	HepG2 viability	KB-3-1 cytotox	HT1080 IDH1KD tx	HT1080-NT tox
O[C@H]1CN(CC2CCCCC2)[C@@H](c2ccc(Cl)cc2)C[C@@H]1n1cc(-c2ccc(F)cc2)nn1	.	?	.	?	.	.
COc1ccc(C(=O)c2ccccc2C(=O)c2ccccc2)cc1	.	18.4µM	.	.	.	.
Cc1cccn2c(=O)cc(CSc3nnc(NC(=O)COc4ccc(F)cc4)s3)nc12	.	/	.	/	/	/
Fc1ccc2nc(Nc3nc4c(F)cccc4s3)sc2c1	?	?	.	.	?	.
S=C(Nc1ccc(Cl)cc1)c1nc2ccccc2s1	.	.	.	.	.	?
O=C(Nc1ccc(Cl)cc1)Nc1ccc(N2CCCC2)c(S(=O)(=O)Nc2ccccc2Cl)c1	?	?	.	?	6.5µM	?
COc1cc(NS(=O)(=O)c2ccc(OC)c(C)c2C)c(OC)cc1Cl	?	.	.	3.3µM	2.3µM	2.3µM
CNC(=O)CSCc1cnn(-c2ccccc2)c1-n1cccc1	.	16µM	.	.	.	.
CCn1ccc2c(OCC(=O)Nc3ccc(C)c(Cl)c3)cccc2c1=O	7.08µM	.	.	.	/	/
Cc1cc(-c2ccc(S(=O)(=O)Nc3ccccc3F)s2)on1	.	.	.	.	/	/
CCN(C(=O)C(C)Sc1nnc(-c2ccncc2)n1C)C1CCCCC1 (configuration not stated)	.	16µM	.	.	.	.
C=C1C(=O)OC2C1CCC(C)C1C=CC(=O)C12C (configuration not stated)	?	?	.	?	21µM	?
CC1(C(=O)NC(=S)NNC(=O)c2ccncc2)CCCCC1	?	?	.	?	?	.
CN(CC(=O)Nc1ccccc1Cl)C(=O)CSc1nc2ccccc2s1	.	16µM	.	.	.	.
Nc1nc(-c2ccc(NC(=O)c3ccco3)cc2)cs1	.	.	.	.	16µM	7.3µM
CCNS(=O)(=O)c1ccc(CCC(=O)Nc2cc(Cl)ccc2Oc2ccccc2)cc1	?	16.4µM	.	.	?	?
CC(Sc1nc2ccccc2c(=O)n1CC1CCCO1)C(=O)N(C)Cc1ccccc1 (configuration not stated)	.	.	.	?	.	.
C=CCC[C@@H](Cc1ccc(F)cc1)C(=O)OC[C@H](Cc1c[nH]c2ccccc12)NC(=O)[C@H](CC=C)CC(=O)N(CCO)Cc1ccccc1	?	.	.	.	?	?
O=C(NC1CCCCCC1)c1cccc(COCC(F)(F)F)c1	.	23µM	.	.	.	.
COC(=O)c1cccc(NC(=O)CSc2nc3cccnc3n2C)c1	.	18.4µM	.	.	.	.
CC(C)(C)OC(=O)N1CCC(c2c(C(=O)NCc3ccco3)cnn2-c2ccc(F)cc2)CC1	.	.	.	.	/	/
COc1ccc(CCn2c(C)cc(C(=O)CCl)c2C)cc1OC	?	?	.	?	?	?
CCC(C)NC(=O)c1ccc2c(c1)sc1nc(-c3ccc(OC)cc3)cn12 (configuration not stated)	.	/	.	/	/	/
Cc1ccc(-c2cn3cccnc3n2)cc1NC(=O)Cc1ccccc1	.	/	.	/	/	/
COc1cccc(NC(=O)N(CCC(C)C)C2CCN(C(C)C)CC2)c1	.	/	.	/	/	/
O=S1(=O)N=C(Oc2ccc(-c3ccccc3)cc2)c2ccccc21	/	.	/	.	/	/
O=C(CCS(=O)(=O)c1nc(-c2cccs2)cc(C(F)(F)F)n1)Nc1ccc(F)c(Cl)c1	20µM	/	11.2µM	/	/	/
Cc1ccc(C)c(Cn2c(=O)n(C(C)C)c(=O)c3oc4ccccc4c32)c1	.	/	.	/	/	/
CC(C)Oc1ccc(F)cc1-c1cc(C(=O)Nc2ccccc2)[nH]n1	.	.	.	.	.	.

High-throughput results as filed in PubChem BioAssay.
